# From PMC8384837, “Expanding the binding specificity for RNA recognition by a PUF domain”
# Positions count from the first letter of the chain named.
# Columns and labels:
# Assay in all cases: yeast three-hybrid, YBZ-1, SC-Leu-His + 0.5 mM 3-AT, 4 days
# Settings in all cases: tags: N-Gal4 AD-HA kept; label: inside an RPR1-promoter hybrid RNA with tandem MS2 sites; ssRNA
# [1] = target: PUM1 PUF domain R1-QCR (Homo sapiens, UniProt Q14671 828-1176, S863Q;R864C;Q867R)
# In short: (§1)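 The interaction score is the log change in variant frequency from input to selection. Scores were computed in log2 with a pseudocount of 1 for absent variants, using Illumina sequencing of PCR-amplified repeat regions. The input came from four days on SC-Leu and the selection from four days on SC-Leu-His + 0.5 mM 3-AT. The cells were strain YBZ-1 (LexA–MS2 coat fusion, HIS3 reporter) co-expressing Pumilio-1 PUF domain libraries and matching RNA elements from a centromeric plasmid.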
# [2] = target: PUM1 PUF domain R1-SYK (Homo sapiens, UniProt Q14671 828-1176, R864Y;Q867K)
# In short: as §1
# [3] = target: T1, PUM1 PUF domain R6-HWW (Homo sapiens, UniProt Q14671 828-1176, N1043H;Y1044W;Q1047W)
# T1 sequence: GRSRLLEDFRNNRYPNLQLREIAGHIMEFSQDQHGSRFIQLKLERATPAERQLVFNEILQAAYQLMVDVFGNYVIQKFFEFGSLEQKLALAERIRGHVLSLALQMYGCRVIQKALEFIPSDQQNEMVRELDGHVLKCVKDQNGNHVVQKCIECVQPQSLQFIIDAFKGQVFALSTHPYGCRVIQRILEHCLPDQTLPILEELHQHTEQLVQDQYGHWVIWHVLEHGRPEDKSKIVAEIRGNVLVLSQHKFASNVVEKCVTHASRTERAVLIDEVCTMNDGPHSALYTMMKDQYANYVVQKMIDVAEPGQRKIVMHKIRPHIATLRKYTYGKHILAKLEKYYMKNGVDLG
# In short: as §1
# [4] = target: T2, PUM1 PUF domain R6-NWL (Homo sapiens, UniProt Q14671 828-1176, Y1044W;Q1047L)
# T2 sequence: T1 sequence with H216N, W220L
# In short: as §1
# [5] = target: PUM1 PUF domain R2-VWW (Homo sapiens, UniProt Q14671 828-1176, N899V;Y900W;Q903W)
# In short: as §1
# [6] = target: PUM1 PUF domain R2-FWW (Homo sapiens, UniProt Q14671 828-1176, N899F;Y900W;Q903W)
# In short: as §1
# [7] = target: PUM1 PUF domain R5-RQN (Homo sapiens, UniProt Q14671 828-1176, C1007R;R1008Q;Q1011N)
# In short: as §1
# [8] = target: PUM1 PUF domain R7-RRN (Homo sapiens, UniProt Q14671 828-1176, S1079R;N1080R;E1083N)
# In short: as §1
sequence,measurement,setting,value
GGCUAGAACUAGUGGAUCCCCCGGCGCCCGGCGGCUCGAGCCCGGGUAAGUGUAAAUCGUCUGCAUGCCGCCGGGCGCCAUGCCUGCAGGUCGACUCUAGAAAACAUG,binding signal,[1],2.48 log2 enrichment (interaction score)
same,binding signal,[2],2.72 log2 enrichment (interaction score)
GGCUAGAACUAGUGGAUCCCCCGGCGCCCGGCGGCUCGAGCCCGGGUAAGUGUAAAUUGUCUGCAUGCCGCCGGGCGCCAUGCCUGCAGGUCGACUCUAGAAAACAUG,binding signal,[1],1.4 log2 enrichment (interaction score)
GGCUAGAACUAGUGGAUCCCCCGGCGCCCGGCGGCUCGAGCCCGGGUAAGUGUAAAUAGUCUGCAUGCCGCCGGGCGCCAUGCCUGCAGGUCGACUCUAGAAAACAUG,binding signal,[3],4.93 log2 enrichment (interaction score)
same,binding signal,[4],5.32 log2 enrichment (interaction score)
GGCUAGAACUAGUGGAUCCCCCGGCGCCCGGCGGCUCGAGCCCGGGUAAGUGUAAAAAGUCUGCAUGCCGCCGGGCGCCAUGCCUGCAGGUCGACUCUAGAAAACAUG,binding signal,[5],2.5 log2 enrichment (interaction score)
same,binding signal,[6],4.3 log2 enrichment (interaction score)
GGCUAGAACUAGUGGAUCCCCCGGCGCCCGGCGGCUCGAGCCCGGGUAAGUGAAAAUAGUCUGCAUGCCGCCGGGCGCCAUGCCUGCAGGUCGACUCUAGAAAACAUG,binding signal,[4],2.34 log2 enrichment (interaction score)
GGCUAGAACUAGUGGAUCCCCCGGCGCCCGGCGGCUCGAGCCCGGGUAAGUGUGAAUAGUCUGCAUGCCGCCGGGCGCCAUGCCUGCAGGUCGACUCUAGAAAACAUG,binding signal,[7],1.54 log2 enrichment (interaction score)
GGCUAGAACUAGUGGAUCCCCCGGCGCCCGGCGGCUCGAGCCCGGGUAAGUGUCAAUAGUCUGCAUGCCGCCGGGCGCCAUGCCUGCAGGUCGACUCUAGAAAACAUG,binding signal,[7],4.58 log2 enrichment (interaction score)
GGCUAGAACUAGUGGAUCCCCCGGCGCCCGGCGGCUCGAGCCCGGGUAAGUUUAAAUAGUCUGCAUGCCGCCGGGCGCCAUGCCUGCAGGUCGACUCUAGAAAACAUG,binding signal,[8],4.89 log2 enrichment (interaction score)
GGCUAGAACUAGUGGAUCCCCCGGCGCCCGGCGGCUCGAGCCCGGGUAAGUCUAAAUAGUCUGCAUGCCGCCGGGCGCCAUGCCUGCAGGUCGACUCUAGAAAACAUG,binding signal,[8],3.94 log2 enrichment (interaction score)
